These results are taken from PubChem BioAssay (NCATS).

Results filed as inconclusive are left out. Active and inactive are the calls of the source. Unless noted, calls come from the whole dose curve.

Assay [1] concerns the target Peroxisome proliferator-activated receptor delta (Homo sapiens) (UniProt Q03181). Nature of the assay: qHTS assay for small molecule agonists of peroxisome proliferator-activated receptor delta signaling (AID 588534).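 Note: 0% = DMSO basal wells and 100% = positive control agonist at 10 µM.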 The method, boiled down:
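EC50 and efficacy values derive from Hill fits of a concentration series in a beta-lactamase reporter cell assay. Exposure is 18 hrs at 37 C, with CCF4 fluorescence as the readout.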

Assay [2] in a line: qHTS assay for small molecule antagonists of peroxisome proliferator-activated receptor delta signaling (AID 588535).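 Note: cells co-treated with a PPAR-delta agonist as stimulator during compound exposure.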 To be noted: HEK293T PPARd-UAS-bla, beta-lactamase FRET ratio, 18 h; 460 nm channel. The gist of the method:
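Compounds tested in titration on PPAR-delta-UAS-bla HEK293T cells grown in charcoal/dextran-stripped serum (2%); beta-lactamase activity read via CCF4 emission at 460 and 530 nm.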

In assay [3] the target is Peroxisome proliferator-activated receptor gamma (Homo sapiens) (UniProt P37231). Nature of the assay: qHTS assay for small molecule agonists of peroxisome proliferator-activated receptor gamma signaling (AID 588536; active = well fitted curve in the direction sought with a large enough effect in the signal ratio, with a control signal flat, not every such curve was filed as active; the % refers to the signal ratio;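 note: 0% = DMSO basal wells and 100% = rosiglitazone at 2 µM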). The method, boiled down: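 Beta-lactamase reporter read-out: CCF4 fluorescence (ex 405, em 460/530 nm) after 2 h at RT. HEK293 GeneBLAzer cells were treated for 16 h at 37 C. Hill fits gave EC50 and efficacy versus 2 uM rosiglitazone (100%) and DMSO (0%).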
Background: In qHTS, concentration-response curves come from the screen itself.

Assay [4] has the same target. Nature of the assay: qHTS assay for small molecule antagonists of peroxisome proliferator-activated receptor gamma signaling (AID 588537; active = well fitted inhibition curve with a large enough effect in the signal ratio, with a control signal flat, not every such curve was filed as active; the % refers to the signal ratio;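 note: reporter cells co-stimulated with 50 nM rosiglitazone agonist during compound treatment; % of control where 0% means no effect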). The method, boiled down:
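HEK293 cells, PPAR-gamma-UAS-bla, 3000/well. Pre-incubation 6-6.5 h, 37 C. Compound titration with rosiglitazone 50 nM final, 16 h. CCF4 dye, 2 h RT, dual-emission fluorescence.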

Assay [5] has as its target Vitamin D3 receptor (Homo sapiens) (UniProt P11473). The assay can be described thus: qHTS assay for small molecule antagonists of vitamin D receptor signaling (AID 588541).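 Note: receptor activated by calcitriol during compound treatment; series mostly up to about 77 µM; % is set by controls: 0 for no effect and ±100 for the full control effect.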 The method, boiled down: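 VDR-UAS-bla HEK293T cells (2000/well, 2% charcoal-stripped FBS) were treated with titrated compounds plus 1-alpha,25-dihydroxyvitamin D3 (50 nM or 3 nM final) for 16 h at 37 C. CCF4 beta-lactamase fluorescence was read; Hill fits gave IC50.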

The target is the same in assay [6]. The assay can be described thus: qHTS assay for small molecule agonists of vitamin D receptor signaling (AID 588543).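 Note: 0% = DMSO basal and 100% = reference agonist control.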 The gist of the method:
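Measured: β-lactamase reporter activity (CCF4, 405 nm excitation, 460/530 nm emission) in HEK293T VDR-UAS-bla cells after 16 h compound exposure at 37 °C. Normalization against 50 nM 1α,25-dihydroxyvitamin D3 and DMSO; Hill-fit EC50.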

Assay [7] addresses Retinoic acid receptor RXR-alpha (Homo sapiens) (UniProt P19793). The assay can be described thus: qHTS assay for small molecule agonists of retinoid X receptor alpha signaling (AID 588544).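 Note: 0% = DMSO basal wells and 100% = reference agonist.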
Assay [8] has as its target Thyroid hormone receptor beta (Homo sapiens) (UniProt P10828). Nature of the assay: qHTS assay for small molecule agonists of thyroid hormone receptor beta signaling (AID 588545).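 Note: 0% = DMSO only and 100% = 10 nM T3.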 The method, boiled down: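 Beta-lactamase reporter activity under TR response element control is measured in HEK 293 cells after 18 hrs compound exposure. Signal is ratiometric CCF4 fluorescence, 460/530 nm.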

A short description of assay [9]: qHTS assay for small molecule antagonists of retinoid X receptor alpha signaling (AID 588546; active = well fitted inhibition curve with a large enough effect in the signal ratio, with a control signal flat, not every such curve was filed as active; the % refers to the signal ratio;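 note: cells stimulated with 9-cis-retinoic acid as agonist; % is set by controls: 0 for no effect and ±100 for the full control effect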). The note with it: HEK293T RXRa-UAS-bla, beta-lactamase ratio, antagonist mode; measured here: W530 green channel, cytotoxicity proxy. The method, boiled down: (§1)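 Beta-lactamase reporter inhibition, read as CCF4 fluorescence ratio (ex 405, em 460/530 nm) after 2 h at RT. HEK293T UAS-bla cells, 2500/well, were stimulated with 9-cis-RA at 500 or 100 nM final alongside test compound for 18 h at 37 C.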

Assay [10] deals with Retinoic acid receptor RXR-alpha (Homo sapiens) (UniProt P19793). The assay is described as above. The note with it: HEK293T RXRa-UAS-bla, beta-lactamase ratio, antagonist mode. The method, boiled down: as §1
Assay [11] has as its target Thyroid hormone receptor beta (Homo sapiens) (UniProt P10828). Nature of the assay: qHTS assay for small molecule antagonists of thyroid hormone receptor beta signaling (AID 588547; active = well fitted inhibition curve with a large enough effect in the signal ratio, with a control signal flat, not every such curve was filed as active; the % refers to the signal ratio;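 note: cells stimulated with 0.4 nM T3 agonist during compound exposure; series mostly up to about 77 µM; % is set by controls: 0 for no effect and ±100 for the full control effect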). To be noted: TR-UAS-bla HEK293, beta-lactamase ratio, antagonist mode, 18 h. The method, boiled down:
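TR-UAS-bla GripTite HEK293 cells in 2% charcoal/dextran FBS medium were preincubated 4 h at 37 C, given compound (0.59 nM to 92 uM) plus 0.4 nM T3 (final) for 18 h, then CCF4 for 2 h at RT; Hill fit gave IC50.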

Assay [12] is described as follows: qHTS assay for small molecule activators of the p53 signaling pathway (AID 651743; active = well fitted activation curve with a large enough effect in the signal ratio, not every such curve was filed as active; the % refers to the signal ratio; note: series mostly up to about 92 µM; % of control where 0% means no effect). To be noted: HCT-116 p53RE-bla, beta-lactamase FRET ratio, 16 h; activation: stronger effect = higher value. The gist of the method:
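Here HCT-116 cells with an integrated p53-responsive beta-lactamase gene were incubated with compounds (16 hours, 37 C) after a 5-hour plating period; beta-lactamase activity was detected as fluorescence intensity via B/G FRET substrate.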

Assay [13] is described as follows: qHTS assay for environmental chemicals that activate the Aryl hydrocarbon Receptor (AhR) signaling pathway (AID 651777; active = well fitted curve in the direction sought with a large enough effect; an effect the other way counts as inactive or inconclusive; note: % of control where 0% means no effect; nearly all actives have a fitted effect of over 15% in size). To be noted: 1A2-DRE human hepatoma cells, luciferase, 24 h; activation: stronger effect = higher value. The method, boiled down: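 Concentration–response screening used 1,200 1A2-DRE cells per well, 24 hr compound exposure (37 C, 5% CO2), and One-Glo luminescence as the AhR-driven CYP1A2 reporter signal.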

For assay [14], the target named is Peroxisome proliferator-activated receptor alpha (Homo sapiens) (UniProt Q07869). Nature of the assay: qHTS assay for small molecule agonists of the peroxisome proliferator-activated receptor alpha (PPARalpha) signaling pathway (AID 651778; active = well fitted curve in the direction sought with a large enough effect; an effect the other way counts as inactive or inconclusive; note: % of control where 0% means no effect). To be noted: PathHunter PPARalpha complementation, chemiluminescence, 6 h; max response: stronger effect = higher value. The method, boiled down: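 Cells plated at 2,000/well and held overnight at 37 C, 5% CO2, then compound added by pin tool for 6 hr; after PathHunter detection reagent and 60 min at room temperature, chemiluminescence from enzyme complementation was read.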

Assay [15] in a line: qHTS assay for small molecule agonists of the antioxidant response element (ARE) signaling pathway measured by Nrf2-dependant transcriptional activity (AID 720636; active = well fitted curve in the direction sought with a large enough effect in the repeat runs; an effect the other way counts as inactive or inconclusive; note: % of control where 0% means no effect). The gist of the method: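 Attachment 6 hr at 37 C, then compound versus DMSO vehicle for 16 hr in ARE-luc HepG2 cells (1% dialyzed FBS); luminescence recorded 30 min after ONE-Glo addition at room temperature.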

Assay [16] can be described thus: qHTS assay for small molecule agonists of the antioxidant response element (ARE) signaling pathway measured by Nrf2-dependant transcriptional activity - cell viability counter screen (AID 720653; active = well fitted curve in the direction sought with a large enough effect in the repeat runs; an effect the other way counts as inactive or inconclusive; note: % is set by controls: 0 for no effect and ±100 for the full control effect). To be noted: ARE-bla HepG2 viability, CellTiter-Glo ATP luminescence, 16 h; max response: stronger effect = lower value. The gist of the method: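 ARE-bla HepG2 cells (2,000/well) rested 5 hrs at 37C/5% CO2, then exposed to compounds in DMSO for 16 hrs. Viability was read in the same wells as intracellular ATP by luminescence, 30 min at room temperature after reagent addition.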

Assay [17] is described as follows: qHTS assay for cell viability of HEK293 cells (AID 743288; active = well fitted curve in the direction sought with a large enough effect; an effect the other way counts as inactive or inconclusive; note: % is set by controls: 0 for no effect and ±100 for the full control effect; nearly all actives have a fitted effect of over 50% in size). To be noted: ATP luminescence (CellTiter-Glo), 18 h; max response: stronger effect = lower value. The gist of the method: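 HEK293, 18 h, 37 C, ATP luminescence. Cells at 2,000/well were allowed at least 5 h to settle before dosing; CellTiter-Glo developed 30 min at RT.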
Assay [18] is described as follows: qHTS assay for cell viability of the p53RE-bla HCT-116 cell line (AID 743292; active = well fitted curve in the direction sought with a large enough effect; an effect the other way counts as inactive or inconclusive; note: % is set by controls: 0 for no effect and ±100 for the full control effect; nearly all actives have a fitted effect of over 55% in size). The method, boiled down: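 Compound-exposed HCT-116 (p53RE-bla) cells, 4,000 per well, were kept 16 h at 37 C following a 5 h preincubation. Cell number was estimated from total ATP by CellTiter-Glo luminescence read after 30 min at room temperature.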
For assay [19], the target named is Nuclear receptor subfamily 1 group I member 2 (Rattus norvegicus) (UniProt Q9R1A7). The assay can be described thus: qHTS assay for small molecule activators of the rat pregnane X receptor (rPXR) signaling pathway (AID 651751; call rule not given here; note: 0% is about no effect). The note with it: rPXR reporter cells, luciferase (One-Glo), 24 h.
Assay [20] concerns the target Glucocorticoid receptor (Homo sapiens) (UniProt P04150). The assay can be described thus: qHTS assay for small molecule agonists of glucocorticoid receptor signaling (AID 588532; active = well fitted curve in the direction sought with a large enough effect in the signal ratio, with a control signal flat; the % refers to the signal ratio;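 note: 100% = dexamethasone at 0.1 µM and 0% = DMSO only wells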). To be noted: HeLa MMTV-bla, beta-lactamase ratio, agonist, 18 h; activation: stronger effect = higher value, percent of dexamethasone control, DMSO zero. The method, boiled down:
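MMTV-bla HeLa, beta-lactamase reporter; medium with 1% charcoal/dextran-stripped FBS; cpds up to 92 uM, 18 h, 37 C; CCF4 readout 460/530 nm; Hill fit → EC50, efficacy vs 0.1 uM dexamethasone = 100%.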

Peroxisome proliferator-activated receptor gamma (Homo sapiens), sequence (P37231 whole entry, looked up): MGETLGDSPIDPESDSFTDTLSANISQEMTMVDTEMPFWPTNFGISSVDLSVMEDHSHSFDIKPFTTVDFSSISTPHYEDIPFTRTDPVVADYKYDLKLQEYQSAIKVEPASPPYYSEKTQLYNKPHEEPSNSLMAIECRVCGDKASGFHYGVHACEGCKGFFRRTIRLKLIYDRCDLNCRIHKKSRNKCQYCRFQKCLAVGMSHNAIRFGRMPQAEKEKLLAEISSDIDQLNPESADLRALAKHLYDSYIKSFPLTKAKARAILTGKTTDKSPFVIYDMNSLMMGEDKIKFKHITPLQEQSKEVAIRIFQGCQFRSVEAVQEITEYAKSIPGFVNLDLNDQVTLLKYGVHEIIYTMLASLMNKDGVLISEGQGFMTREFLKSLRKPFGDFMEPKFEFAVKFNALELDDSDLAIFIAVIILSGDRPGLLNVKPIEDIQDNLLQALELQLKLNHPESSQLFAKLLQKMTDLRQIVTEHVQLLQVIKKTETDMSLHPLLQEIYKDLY
Thyroid hormone receptor beta (Homo sapiens), sequence (P10828 whole entry, looked up): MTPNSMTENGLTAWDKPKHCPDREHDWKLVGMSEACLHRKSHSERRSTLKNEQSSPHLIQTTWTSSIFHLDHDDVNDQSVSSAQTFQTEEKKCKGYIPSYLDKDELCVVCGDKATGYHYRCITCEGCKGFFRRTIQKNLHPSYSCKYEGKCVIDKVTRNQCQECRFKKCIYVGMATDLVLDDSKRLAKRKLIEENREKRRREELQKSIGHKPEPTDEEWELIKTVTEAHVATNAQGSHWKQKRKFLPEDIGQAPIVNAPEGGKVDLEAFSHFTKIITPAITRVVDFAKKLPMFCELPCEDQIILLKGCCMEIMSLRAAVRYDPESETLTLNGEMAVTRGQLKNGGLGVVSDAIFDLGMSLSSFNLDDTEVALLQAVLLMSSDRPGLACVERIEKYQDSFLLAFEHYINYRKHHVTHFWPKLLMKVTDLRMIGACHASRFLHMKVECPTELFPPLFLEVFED
Vitamin D3 receptor (Homo sapiens), sequence (P11473 whole entry, looked up): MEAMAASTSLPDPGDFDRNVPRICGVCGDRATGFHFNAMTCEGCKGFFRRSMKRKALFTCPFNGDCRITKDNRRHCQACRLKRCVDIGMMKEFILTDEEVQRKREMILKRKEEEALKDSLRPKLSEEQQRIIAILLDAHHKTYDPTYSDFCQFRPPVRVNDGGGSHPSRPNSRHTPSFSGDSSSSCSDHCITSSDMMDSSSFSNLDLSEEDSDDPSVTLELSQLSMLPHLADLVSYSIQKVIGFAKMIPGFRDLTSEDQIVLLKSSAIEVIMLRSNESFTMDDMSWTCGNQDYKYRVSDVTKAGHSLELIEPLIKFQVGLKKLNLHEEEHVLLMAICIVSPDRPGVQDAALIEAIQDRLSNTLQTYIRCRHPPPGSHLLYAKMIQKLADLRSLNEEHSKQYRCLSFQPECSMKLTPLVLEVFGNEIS
Peroxisome proliferator-activated receptor delta (Homo sapiens), sequence (Q03181 whole entry, looked up): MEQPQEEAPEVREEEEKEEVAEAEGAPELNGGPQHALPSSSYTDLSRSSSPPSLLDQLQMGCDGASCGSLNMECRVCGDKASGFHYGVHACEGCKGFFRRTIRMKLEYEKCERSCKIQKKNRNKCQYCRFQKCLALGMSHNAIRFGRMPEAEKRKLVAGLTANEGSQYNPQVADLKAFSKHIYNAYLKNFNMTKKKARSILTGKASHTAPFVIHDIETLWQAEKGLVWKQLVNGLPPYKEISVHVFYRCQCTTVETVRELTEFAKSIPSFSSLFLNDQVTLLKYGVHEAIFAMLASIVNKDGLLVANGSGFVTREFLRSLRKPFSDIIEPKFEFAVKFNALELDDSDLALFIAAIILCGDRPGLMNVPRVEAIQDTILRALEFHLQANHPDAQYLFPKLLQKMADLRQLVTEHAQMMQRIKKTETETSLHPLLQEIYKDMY
Retinoic acid receptor RXR-alpha (Homo sapiens), sequence (P19793 whole entry, looked up): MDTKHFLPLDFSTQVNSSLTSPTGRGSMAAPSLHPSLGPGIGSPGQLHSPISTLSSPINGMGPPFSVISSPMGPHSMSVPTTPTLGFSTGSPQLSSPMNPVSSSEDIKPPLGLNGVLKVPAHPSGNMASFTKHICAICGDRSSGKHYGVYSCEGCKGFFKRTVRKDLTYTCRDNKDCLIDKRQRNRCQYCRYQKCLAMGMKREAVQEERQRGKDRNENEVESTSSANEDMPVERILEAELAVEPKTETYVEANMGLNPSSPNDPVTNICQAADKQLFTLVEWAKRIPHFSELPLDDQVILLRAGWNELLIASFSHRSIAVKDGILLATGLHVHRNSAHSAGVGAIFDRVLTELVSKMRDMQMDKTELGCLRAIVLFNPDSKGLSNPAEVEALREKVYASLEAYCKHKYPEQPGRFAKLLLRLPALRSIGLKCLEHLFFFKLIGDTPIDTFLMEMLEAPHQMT
Nuclear receptor subfamily 1 group I member 2 (Rattus norvegicus), sequence (Q9R1A7 whole entry, looked up): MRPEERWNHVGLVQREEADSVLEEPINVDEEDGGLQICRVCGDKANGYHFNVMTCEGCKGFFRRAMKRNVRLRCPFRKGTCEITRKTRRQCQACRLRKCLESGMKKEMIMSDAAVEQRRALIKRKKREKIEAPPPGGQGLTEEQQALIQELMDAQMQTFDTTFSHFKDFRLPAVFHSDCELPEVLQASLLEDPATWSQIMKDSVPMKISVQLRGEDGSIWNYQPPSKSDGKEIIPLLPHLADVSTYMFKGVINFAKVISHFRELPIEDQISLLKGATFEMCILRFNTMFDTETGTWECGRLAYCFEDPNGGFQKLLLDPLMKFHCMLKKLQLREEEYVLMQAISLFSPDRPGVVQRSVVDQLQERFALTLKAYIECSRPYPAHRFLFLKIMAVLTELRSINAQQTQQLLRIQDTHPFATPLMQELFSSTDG
Glucocorticoid receptor (Homo sapiens), sequence (P04150 whole entry, looked up): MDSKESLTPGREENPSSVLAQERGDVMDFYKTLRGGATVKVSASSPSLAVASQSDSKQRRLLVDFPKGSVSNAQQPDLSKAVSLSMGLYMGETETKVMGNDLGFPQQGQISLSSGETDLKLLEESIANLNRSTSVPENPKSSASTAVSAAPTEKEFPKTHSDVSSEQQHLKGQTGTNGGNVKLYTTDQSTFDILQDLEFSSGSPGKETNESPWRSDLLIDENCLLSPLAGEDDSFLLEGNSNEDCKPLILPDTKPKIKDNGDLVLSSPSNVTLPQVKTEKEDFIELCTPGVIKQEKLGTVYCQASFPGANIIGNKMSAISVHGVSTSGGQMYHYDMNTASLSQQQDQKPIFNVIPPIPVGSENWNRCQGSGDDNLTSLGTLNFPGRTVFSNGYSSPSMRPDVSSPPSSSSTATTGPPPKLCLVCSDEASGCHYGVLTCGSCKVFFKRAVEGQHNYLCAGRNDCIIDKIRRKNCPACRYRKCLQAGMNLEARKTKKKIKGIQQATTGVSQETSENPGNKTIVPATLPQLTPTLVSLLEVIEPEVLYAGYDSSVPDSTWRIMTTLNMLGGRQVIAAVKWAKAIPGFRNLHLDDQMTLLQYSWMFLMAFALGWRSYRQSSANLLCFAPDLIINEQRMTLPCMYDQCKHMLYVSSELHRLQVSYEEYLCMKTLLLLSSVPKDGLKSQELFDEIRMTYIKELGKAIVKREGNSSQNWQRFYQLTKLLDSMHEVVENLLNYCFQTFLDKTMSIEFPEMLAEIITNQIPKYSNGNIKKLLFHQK
Peroxisome proliferator-activated receptor alpha (Homo sapiens), sequence (Q07869 whole entry, looked up): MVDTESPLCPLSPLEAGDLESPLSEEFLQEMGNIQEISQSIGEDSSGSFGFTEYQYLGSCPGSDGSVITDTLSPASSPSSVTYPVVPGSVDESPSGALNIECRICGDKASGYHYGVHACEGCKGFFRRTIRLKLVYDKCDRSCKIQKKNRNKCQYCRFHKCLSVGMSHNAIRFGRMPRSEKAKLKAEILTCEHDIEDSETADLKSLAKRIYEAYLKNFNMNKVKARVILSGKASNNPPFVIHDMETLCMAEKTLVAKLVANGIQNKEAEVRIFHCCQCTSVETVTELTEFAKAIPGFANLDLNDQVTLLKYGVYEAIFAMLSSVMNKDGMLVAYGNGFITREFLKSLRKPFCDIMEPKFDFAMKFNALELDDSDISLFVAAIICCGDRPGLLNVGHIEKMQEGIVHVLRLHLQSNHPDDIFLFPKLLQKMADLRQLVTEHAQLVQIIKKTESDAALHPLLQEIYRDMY

On to `C[N+]1(C)CCCCC1`, for which the call in assay [1] and in assay [6] was inactive. Further, the max response in assay [2] is -14.2%; in assay [9], -2.65%; in assay [10], 0.987% (inactive); in assay [14], -0.937% (inactive); in [16] it was 4.82% (inactive); in [17], -11.8% (inactive). Also, in assay [19], the max response was 3.55% (inactive). The Potency entry in assay [3], in assay [4], in [5], in [7], in assay [8] and in assay [15] was “inactive” each time. Moreover, the Potency result in [18] is “inactive”. Further, the activity change % (negative = inhibition) in assay [11] was 2.54% (inactive). Moreover, the activation in assay [12] was 0.854% (inactive); in [13], 0.858% (inactive).

With `COc1cc(OC)nc(NC(=O)NS(=O)(=O)c2cc(NC=O)ccc2C(=O)N(C)C)n1`, the activation is -12.6% (inactive) in [20], -3.45% (inactive) in assay [12] and -3.78% (inactive) in [13]. Further, the compound was called inactive in assay [1] and in assay [6]. The max response in [2] is -27.4%; in assay [9], -2.91%; in assay [10] it was 14.5% (inactive); in assay [16], 11% (inactive); in [17], -24.7% (inactive); in assay [19], -9.56% (inactive). The Potency result in assay [3], in [4], in assay [5], in assay [7], in assay [8] and in [15] was “inactive” each time. For the same compound, the activity change % (negative = inhibition) in assay [11] is -8.65% (inactive).

For the compound `CCOP(=O)(OCC)OP(=O)(OCC)OCC`, the result in assay [1] and in [6] was inactive. Besides, the max response in assay [2] was 14.8%; in assay [9], -3.28%; in assay [16], 5.73% (inactive); in [17] it was -8.91% (inactive); in assay [19], 8.32% (inactive). In addition, the Potency result in assay [3], in assay [4], in assay [5], in assay [7], in assay [8] and in assay [15] was “inactive” throughout. For the same compound, the Potency result in assay [18] was “inactive”. Further, the activity change % (negative = inhibition) in assay [11] is 15.3% (inactive). For the same compound, the results for the activation in assay [12] and in assay [13] were -6.2% (inactive) and -0.108% (inactive), respectively.

As for `CCNc1nc(NC(C)C)nc(SC)n1`, the result in assay [1] and in assay [6] was inactive. Also, the max response in [2] was 5.95%; in assay [9] it was -15.6%; in assay [10], -29% (inactive); in assay [14], -2.07% (inactive); in assay [16], 4.35% (inactive); in assay [17] it was -10.8% (inactive). Moreover, the max response in [19] was -3.53% (inactive). Besides, the Potency result in assay [3], in assay [4], in assay [5], in [7], in assay [8] and in assay [15] was “inactive” in each case. Moreover, the Potency entry in assay [18] is “inactive”. In [11], the activity change % (negative = inhibition) is 5.24% (inactive). The activation in assay [13] was 0.555% (inactive).

As to `C#CCN1C(=O)COc2cc(F)c(N3C(=O)C4=C(CCCC4)C3=O)cc21`, the activation in assay [20] was -6.94% (inactive); in assay [13] it was 0.764% (inactive). In addition, the call in assay [1] and in assay [6] was inactive. Further, the Potency entry in assay [3], in [5], in [7], in assay [8], in [15] and in assay [18] was “inactive” in each case. Further, the max response in assay [9] is 5.82%; in [10], -8.58% (inactive); in assay [16] it was -24.6% (inactive); in assay [17], -11.7% (inactive); in assay [19] it was 6.57% (inactive). The activity change % (negative = inhibition) in [11] is -4.79% (inactive).
